One experiment relates to AAK1. Further details: species or system human, MV4-11 + K-562 + COLO205 + SK-N-BE2 + OVCAR-8. To be noted: read-out: apparent Kd, n = 1.
The test system of the next experiment is BMP2K. Details: species or system human, MV4-11 + K-562 + COLO205 + SK-N-BE2 + OVCAR-8. To be noted: read-out: apparent Kd, n = 1.
The subject of another experiment is CLK4. Further details: species or system human, MV4-11 + K-562 + COLO205 + SK-N-BE2 + OVCAR-8. The following applies: read-out: apparent Kd, n = 1.
The next experiment relates to PKN1. Details: species or system human, MV4-11 + K-562 + COLO205 + SK-N-BE2 + OVCAR-8. The following applies: read-out: apparent Kd, n = 1.
The target in another experiment is Q6ZSR9 (human, UniProt Q6ZSR9). Details: species or system MV4-11 + K-562 + COLO205 + SK-N-BE2 + OVCAR-8. The following applies: read-out: apparent Kd, n = 1.
Sequence of Q6ZSR9 (Q6ZSR9 whole entry, looked up): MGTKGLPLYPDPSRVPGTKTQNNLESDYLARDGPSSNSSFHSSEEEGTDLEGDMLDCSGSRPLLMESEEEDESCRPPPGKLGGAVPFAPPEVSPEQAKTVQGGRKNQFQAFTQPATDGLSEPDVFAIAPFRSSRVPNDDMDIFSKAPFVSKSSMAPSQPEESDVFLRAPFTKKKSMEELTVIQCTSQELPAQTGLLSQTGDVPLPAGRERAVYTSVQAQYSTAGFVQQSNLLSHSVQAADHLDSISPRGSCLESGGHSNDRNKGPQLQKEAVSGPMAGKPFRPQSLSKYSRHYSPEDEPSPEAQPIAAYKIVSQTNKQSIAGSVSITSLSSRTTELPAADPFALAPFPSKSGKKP
The subject of another experiment is GSK3A. Further details: species or system human, MV4-11 + K-562 + COLO205 + SK-N-BE2 + OVCAR-8. To be noted: read-out: apparent Kd, n = 1.
The test system of the next experiment is GSK3B. Further details: species or system human, MV4-11 + K-562 + COLO205 + SK-N-BE2 + OVCAR-8. The following applies: read-out: apparent Kd, n = 1.
The subject of another experiment is MELK. Further details: species or system human, MV4-11 + K-562 + COLO205 + SK-N-BE2 + OVCAR-8. To be noted: read-out: apparent Kd, n = 1.
A further experiment has as its system PAK4. Further details: species or system human, MV4-11 + K-562 + COLO205 + SK-N-BE2 + OVCAR-8. The following applies: read-out: apparent Kd, n = 1.
The subject of a further experiment is PKN3. Details: species or system human, MV4-11 + K-562 + COLO205 + SK-N-BE2 + OVCAR-8. To be noted: read-out: apparent Kd; compound concentrations:100 nM and 1000 nM (sheet 'Samples'); n = 1.
For the next experiment, the system named is PRKAG1. Further details: species or system human, MV4-11 + K-562 + COLO205 + SK-N-BE2 + OVCAR-8. To be noted: read-out: apparent Kd; compound concentrations:100 nM and 1000 nM (sheet 'Samples'); n = 1.
The next experiment relates to RET. Details: species or system human, MV4-11 + K-562 + COLO205 + SK-N-BE2 + OVCAR-8. To be noted: read-out: apparent Kd, n = 1.
The test system of another experiment is CSNK2A1;CSNK2A3. Further details: species or system human, MV4-11 + K-562 + COLO205 + SK-N-BE2 + OVCAR-8. To be noted: read-out: apparent Kd, n = 1.
The next experiment concerns CSNK2A2. Further details: species or system human, MV4-11 + K-562 + COLO205 + SK-N-BE2 + OVCAR-8. To be noted: read-out: apparent Kd, n = 1.
For the next experiment, the system named is NUAK1. Further details: species or system human, MV4-11 + K-562 + COLO205 + SK-N-BE2 + OVCAR-8. The following applies: read-out: apparent Kd, n = 1.
The next experiment concerns SIK2. Details: species or system human, MV4-11 + K-562 + COLO205 + SK-N-BE2 + OVCAR-8. The following applies: read-out: apparent Kd, n = 1.
Another experiment concerns GAK. Further details: species or system human, MV4-11 + K-562 + COLO205 + SK-N-BE2 + OVCAR-8. To be noted: read-out: apparent Kd, n = 1.
Another experiment deals with FLT4. Further details: species or system human, MV4-11 + K-562 + COLO205 + SK-N-BE2 + OVCAR-8. The following applies: read-out: apparent Kd; compound concentrations:100 nM and 1000 nM (sheet 'Samples'); n = 1.
The test system of another experiment is CLK1. Details: species or system human, MV4-11 + K-562 + COLO205 + SK-N-BE2 + OVCAR-8. The following applies: read-out: apparent Kd; compound concentrations:100 nM and 1000 nM (sheet 'Samples'); n = 1.
The mark [1] stands for this setting: compound concentrations:100 nM and 1000 nM (sheet 'Samples').

Like-named read-outs stand apart in the source and are kept apart here.

`Cl.Cl.NC(CNC(=O)c1cc(Br)c(-c2ccnc3[nH]ccc23)s1)c1ccccc1.NC(CNC(=O)c1cc(Br)c(-c2ccnc3[nH]ccc23)s1)c1ccccc1` (stereo not shown) [GSK1322949A]: the potency estimated from few doses is 1070 nM with AAK1 (compound concentrations: 100 nM and 1000 nM (sheet 'Samples'), CATDS: 3.1655313708127797E-2); 552 nM in the experiment with BMP2K (compound concentrations: 100 nM and 1000 nM (sheet 'Samples'), CATDS: 4.4675050363511E-2); 1120 nM in the experiment with CLK4 (compound concentrations: 100 nM and 1000 nM (sheet 'Samples'), CATDS: 3.1125873030522201E-2); 2380 nM in the experiment with PKN1 (compound concentrations: 100 nM and 1000 nM (sheet 'Samples'), CATDS: 2.3359167172179899E-2); 1090 nM with Q6ZSR9 (compound concentrations: 100 nM and 1000 nM (sheet 'Samples'), CATDS: 3.14131871336574E-2).

Regarding `CCn1c(-c2nonc2N)nc2c(C#CC(C)(C)O)nc(O[C@@H](CN)c3ccccc3)cc21.O=C(O)C(F)(F)F` [GSK1007102B], the potency estimated from few doses is 67.3 nM in the experiment on AAK1 (setting [1]); 355 nM with BMP2K (setting [1]); 46.1 nM in the experiment with GSK3A (setting [1]); 40.5 nM in the experiment with GSK3B (setting [1]); 1040 nM in the experiment with MELK (setting [1]); 39.8 nM in the experiment with PAK4 (setting [1]). Moreover, the potency estimated from few doses in the experiment with PKN1 (setting [1]) was 37.6 nM; in the experiment on PKN3, 2.06 nM; in the experiment on PRKAG1 it was 765 nM; with Q6ZSR9 (setting [1]) it was 111 nM; with RET (setting [1]), 1250 nM.

For the compound `CC(C)Nc1cc(-c2ccc3c(N)n[nH]c3c2)nc(N)n1` [GSK2221681A], the potency estimated from few doses with AAK1 (setting [1]) was 149 nM; in the experiment on BMP2K (setting [1]), 947 nM; with CLK4 (setting [1]), 1550 nM; in the experiment on MELK (setting [1]), 1130 nM; with Q6ZSR9 (setting [1]), 220 nM.

On to `COc1ccc(Nc2nccc(-c3ccc(NC(=O)c4cc5cc(F)ccc5[nH]4)cc3)n2)cc1` [GSK1229496A], for which the potency estimated from few doses in the experiment with AAK1 (compound concentrations: 100 nM and 1000 nM (sheet 'Samples'), CATDS: 0.25032000609497101) is 1830 nM.

`O=C(O)C(F)(F)F.O=c1[nH]ccc2nc(N[C@@H]3CCNC3)nc(Nc3cc(Cl)cc(Cl)c3)c12` [GSK2188764A]: the potency estimated from few doses in the experiment on AAK1 (setting [1]) is 114 nM; in the experiment with BMP2K (setting [1]), 749 nM; in the experiment on CSNK2A1;CSNK2A3 (setting [1]), 239 nM; in the experiment on CSNK2A2 (setting [1]), 585 nM; with MELK (setting [1]) it was 765 nM; in the experiment with NUAK1 (setting [1]), 27.4 nM. Further, the potency estimated from few doses is 11 nM in the experiment on PAK4 (setting [1]); 799 nM with PRKAG1; 151 nM with Q6ZSR9 (setting [1]); 1350 nM in the experiment on RET (setting [1]); 1440 nM in the experiment on SIK2 (setting [1]).

For the compound `Cc1cccc(Nc2nc(N[C@H]3CCNC3)ncc2C(N)=O)c1.Cl` [GSK2197149A], the potency estimated from few doses is 64.6 nM in the experiment on AAK1 (setting [1]); 540 nM with BMP2K (setting [1]); 2150 nM with CSNK2A1;CSNK2A3 (setting [1]); 343 nM in the experiment on GAK (setting [1]); 1690 nM in the experiment with NUAK1 (setting [1]); 562 nM in the experiment on PAK4 (setting [1]). The figures for the potency estimated from few doses with Q6ZSR9 (setting [1]) and in the experiment on SIK2 (setting [1]) were 85.6 nM and 603 nM, respectively.

For the compound `NCC(NC(=O)c1cc(-c2cn[nH]c2)c(-c2ccnc3[nH]ccc23)s1)c1ccccc1.NCC(NC(=O)c1cc(-c2cn[nH]c2)c(-c2ccnc3[nH]ccc23)s1)c1ccccc1.O=C(O)C(F)(F)F.O=C(O)C(F)(F)F` (stereo not shown) [GSK1325775A], the potency estimated from few doses is 1070 nM in the experiment on AAK1 (compound concentrations: 100 nM and 1000 nM (sheet 'Samples'), CATDS: 3.6567153264384103E-2); 847 nM in the experiment with BMP2K (compound concentrations: 100 nM and 1000 nM (sheet 'Samples'), CATDS: 3.9732447761342798E-2); 2310 nM with PKN1 (compound concentrations: 100 nM and 1000 nM (sheet 'Samples'), CATDS: 2.9340466494355399E-2); 829 nM with Q6ZSR9 (compound concentrations: 100 nM and 1000 nM (sheet 'Samples'), CATDS: 4.0068531071680201E-2).

Regarding `CN(C)CCNC(=O)Nc1ccc(N(C)c2ccnc(Nc3ccc(CS(C)(=O)=O)cc3)n2)cc1.Cl` [GW830900A], the potency estimated from few doses in the experiment with AAK1 (setting [1]) was 820 nM; in the experiment with BMP2K (setting [1]), 1220 nM; with FLT4 it was 1240 nM; in the experiment with GAK (setting [1]), 1450 nM; in the experiment with NUAK1 (setting [1]), 1750 nM; in the experiment with Q6ZSR9 (setting [1]) it was 939 nM.

Consider `CNCC#Cc1c(F)ccc2c1/C(=C/c1[nH]ccc1OC)C(=O)N2.Cl` [RO0281601-001], for which the potency estimated from few doses with AAK1 (compound concentrations: 100 nM and 1000 nM (sheet 'Samples'), CATDS: 7.8599709029845199E-2) was 81.9 nM; in the experiment with BMP2K (compound concentrations: 100 nM and 1000 nM (sheet 'Samples'), CATDS: 0.12287640268831), 36.8 nM; in the experiment on CSNK2A1;CSNK2A3 (compound concentrations: 100 nM and 1000 nM (sheet 'Samples'), CATDS: 2.36611103564075E-2) it was 1450 nM; in the experiment with CSNK2A2 (compound concentrations: 100 nM and 1000 nM (sheet 'Samples'), CATDS: 2.8196939656964501E-2), 832 nM; in the experiment with GAK (compound concentrations: 100 nM and 1000 nM (sheet 'Samples'), CATDS: 2.4779459392996701E-2), 1240 nM; with GSK3A (compound concentrations: 100 nM and 1000 nM (sheet 'Samples'), CATDS: 3.3017253821498199E-2), 543 nM. The potency estimated from few doses in the experiment with GSK3B (compound concentrations: 100 nM and 1000 nM (sheet 'Samples'), CATDS: 2.9733635165772199E-2) is 717 nM; in the experiment with MELK (compound concentrations: 100 nM and 1000 nM (sheet 'Samples'), CATDS: 2.1569826245294601E-2), 2070 nM; in the experiment on NUAK1 (compound concentrations: 100 nM and 1000 nM (sheet 'Samples'), CATDS: 0.165743265872908) it was 22.7 nM; with PAK4 (compound concentrations: 100 nM and 1000 nM (sheet 'Samples'), CATDS: 2.65611791576283E-2), 993 nM; in the experiment with Q6ZSR9 (compound concentrations: 100 nM and 1000 nM (sheet 'Samples'), CATDS: 7.9611520405697994E-2), 79.9 nM; in the experiment on RET (compound concentrations: 100 nM and 1000 nM (sheet 'Samples'), CATDS: 3.1274331482211301E-2), 625 nM. Further, the potency estimated from few doses in the experiment on SIK2 (compound concentrations: 100 nM and 1000 nM (sheet 'Samples'), CATDS: 2.5744963506260699E-2) is 1090 nM.

Take `COC(=O)c1cccc(NC(=O)NC2CCN(c3ccnc(Nc4cc(OC)c(OC)c(OC)c4)n3)C2)c1` (stereo not shown) [GSK1379767A]: the potency estimated from few doses in the experiment with AAK1 (compound concentrations: 100 nM and 1000 nM (sheet 'Samples'), CATDS: 0.10680715656565699) was 1510 nM.

For the compound `CS(=O)(=O)CCn1c(=O)c(Oc2ccc(F)cc2F)cc2cnc(NC3CCOCC3)nc21` [RO5027956-000], the potency estimated from few doses is 968 nM with AAK1 (setting [1]); 1020 nM in the experiment with BMP2K (setting [1]); 1120 nM in the experiment with CLK1; 1240 nM with CLK4 (setting [1]); 1100 nM with CSNK2A1;CSNK2A3 (setting [1]); 1530 nM in the experiment on CSNK2A2 (setting [1]). Further, the potency estimated from few doses was 1390 nM in the experiment with FLT4; 422 nM in the experiment with GAK (setting [1]); 592 nM with GSK3A (setting [1]); 601 nM in the experiment on GSK3B (setting [1]); 1270 nM with PAK4 (setting [1]); 1540 nM with PKN1 (setting [1]). The potency estimated from few doses is 1230 nM in the experiment on PKN3; 812 nM in the experiment on PRKAG1; 932 nM with Q6ZSR9 (setting [1]); 823 nM with RET (setting [1]); 1100 nM with SIK2 (setting [1]).
